Measured values: publication PMC4336329 (PLoS ONE, 2015)
The campaign covered roughly 310,000 compounds. About 2,200 (0.71%) showed an effect of 50% or more. The effect is printed as a negative number. This is one part of a sample in which strong results are shown more often than they occur.

Molecular target: human ether-à-go-go-related gene (hERG) potassium channel (human, UniProt Q12809)
Assay: primary screen, population patch clamp on CHO cells stably expressing hERG; higher = less effect of the substance

Sequence of human ether-à-go-go-related gene (hERG) potassium channel (Q12809 whole entry, looked up): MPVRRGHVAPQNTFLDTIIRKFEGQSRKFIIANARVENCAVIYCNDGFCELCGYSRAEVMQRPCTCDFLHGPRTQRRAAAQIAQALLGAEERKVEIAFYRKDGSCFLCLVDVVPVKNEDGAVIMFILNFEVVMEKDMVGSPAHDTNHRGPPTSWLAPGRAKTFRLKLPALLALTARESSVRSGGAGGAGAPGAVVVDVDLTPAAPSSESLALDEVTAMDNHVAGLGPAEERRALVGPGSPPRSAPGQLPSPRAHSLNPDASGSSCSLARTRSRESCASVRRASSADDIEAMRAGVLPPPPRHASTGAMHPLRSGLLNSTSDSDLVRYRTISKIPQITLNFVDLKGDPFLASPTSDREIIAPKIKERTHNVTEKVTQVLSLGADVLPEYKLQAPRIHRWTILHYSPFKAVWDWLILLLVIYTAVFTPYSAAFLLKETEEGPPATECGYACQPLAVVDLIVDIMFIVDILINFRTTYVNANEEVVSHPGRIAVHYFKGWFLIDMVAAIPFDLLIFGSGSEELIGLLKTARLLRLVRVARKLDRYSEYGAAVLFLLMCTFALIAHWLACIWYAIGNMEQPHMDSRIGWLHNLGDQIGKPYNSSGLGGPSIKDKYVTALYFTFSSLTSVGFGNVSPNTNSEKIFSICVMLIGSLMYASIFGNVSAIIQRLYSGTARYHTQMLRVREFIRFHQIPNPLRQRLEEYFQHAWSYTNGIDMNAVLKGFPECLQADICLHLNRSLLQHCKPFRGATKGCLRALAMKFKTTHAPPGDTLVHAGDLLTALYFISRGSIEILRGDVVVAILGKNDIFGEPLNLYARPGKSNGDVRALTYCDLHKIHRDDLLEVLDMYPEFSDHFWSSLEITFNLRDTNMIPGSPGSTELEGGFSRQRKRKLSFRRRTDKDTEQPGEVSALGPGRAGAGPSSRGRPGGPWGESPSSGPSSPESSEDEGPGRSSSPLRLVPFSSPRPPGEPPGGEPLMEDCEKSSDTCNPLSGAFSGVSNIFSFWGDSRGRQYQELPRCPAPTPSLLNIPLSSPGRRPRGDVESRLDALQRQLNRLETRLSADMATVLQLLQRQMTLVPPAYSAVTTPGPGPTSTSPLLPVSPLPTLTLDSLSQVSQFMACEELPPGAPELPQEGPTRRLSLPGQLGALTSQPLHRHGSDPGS

SMILES	hERG current change (%, negative = inhibition) at 1uM [%]
O=[N+]([O-])c1cc2c(cc1CN1CCN(c3ccc(F)cc3)CC1)OCO2	7.89
CCN(CC)C(=O)C(=O)c1ccn(-c2c(C)csc2C(=O)OC)c1	7.53
CCCn1c(=N)n(CC(O)COc2cccc(C)c2)c2ccccc21.Cl (stereo not drawn)	-60
CC(C)(C)OC(=O)NC(CNCc1ccccc1)Cc1ccccc1 (stereo not drawn)	3.93
CCOC(=O)CCc1c(C)c(C#N)c2nc3ccccc3n2c1-n1ccnc1C	-20.4
CC1CCCCN1Cc1nc2c(c(=O)n(C)c(=O)n2C)n1Cc1c(F)cccc1Cl (stereo not drawn)	11.4
COc1ccc(CN2CCN(c3ccccn3)CC2)c(OC)c1	-52
CN(C)C=Nc1nonc1-c1ccc(Cl)cc1	11.2
Oc1ccc(-[n+]2c(-c3ccccc3)cc(-c3ccccc3)cc2-c2ccccc2)cc1.[O-][Cl+3]([O-])([O-])[O-]	5.58
CCOC(=O)c1c(CN2CCN(C)CC2)n(C)c2cc(Br)c(OC)cc12	-12.4
CCCn1cc(CN2CCC(Cc3ccccc3)(C(=O)OCC)CC2)c(C)n1	-14
CCOC(=O)C1(CCCc2ccccc2)CCN(C2CCC2)CC1	-57.1
CNC(=O)CN(c1cc(C)ccc1C)S(C)(=O)=O	2.83
CCOc1cc(-c2nc3cc(C)ccn3c2NCC2CCCO2)ccc1O (stereo not drawn)	-47.3
Cc1ccc(NC(=O)CSCC(=O)NCc2cccc(C(F)(F)F)c2)cc1	6.6
CCOC(=O)C1(CCc2ccccc2)CCN(Cc2ccccn2)CC1	-57.1
CCCCNC(=O)N1CCCN(c2ccc(C#N)cn2)CC1	-11.6
CCN1CCN(c2nn3c(=O)c4ccccc4nc3c3ccccc23)CC1	-71.5
CCCn1c(N2CCN(CC(=O)Nc3ccc4c(c3)OCCO4)CC2)nc2ccccc21.Cl	-29.2
CCOC(=O)Cn1nnnc1C(CC)N(Cc1ccccc1)Cc1cc2cc(C)ccc2[nH]c1=O (stereo not drawn)	-2.05
COCCCn1c(C(=O)N2CCOCC2)cc2c(=O)n3ccccc3nc21	3.13
COc1ccc(CCNC(=O)c2cccc3ccccc23)cc1OC	22
O=C(CSc1ccc2nnc(-c3ccccn3)n2n1)Nc1ccc2c(c1)OCO2	2.61
C/C(CC(=O)Nc1ccc(F)cc1)=N\NC(=O)Cc1csc(N)n1	16.1

SMILES	hERG current change (%, negative = inhibition) at 1uM [%]
O=[N+]([O-])c1cccc(N(CC(O)CN2CCCC2)S(=O)(=O)c2ccccc2)c1 (stereo not drawn)	-25.9
Cc1cccn2c(=O)c3cc(C#N)c(=NC(=O)c4cccs4)n(CCCOC(C)C)c3nc12	-26.1
O=C(Nc1ccc(-c2csc(Nc3ccccc3)n2)cc1)c1cc([N+](=O)[O-])cc(C(F)(F)F)c1	4.72
CCCCCCCCCCOC(=O)Cn1c(COc2ccc(OC)cc2)[n+](C)c2ccccc21.[Cl-]	-70.9
CCCCn1c(=N)n(CC(O)COc2ccc(C)cc2)c2ccccc21.Cl (stereo not drawn)	-77
O=C(NCC1CCN(Cc2ccccc2Cl)CC1)Nc1ccccc1F	-6.32
C/C(CC(=O)NCc1ccco1)=N\NC(=O)C(c1ccccc1)c1ccccc1	6.69
CC(C)N(C)NC(=S)Nc1ccccc1	8.22
COc1ccc(OC)c(C(=O)c2coc3ccc(O)c(CN4CCOCC4)c23)c1	-6.28
Cc1ccccc1NC(=O)NCCc1ccc(Cl)cc1	8.42
O=C(CCS(=O)(=O)c1ccc(Br)cc1)Nc1ccccn1	15.2
Cc1ccc(S(=O)(=O)N(CC(O)CN2CCOCC2)c2cccc([N+](=O)[O-])c2)cc1 (stereo not drawn)	2.27
Cc1ccc(-c2nnc3n2CCCCC3)cc1	0.609
C/C(=N\OC(=O)c1ccc(Cl)cc1)c1nccs1	9.4
Cc1c(Cl)ccc(S(=O)(=O)NCCCn2ccnc2)c1Cl	12.2
COc1ccc(C(=O)NC2CC2)cc1OC1CCN(C(C)CSC)CC1 (stereo not drawn)	-54.2
O=C1CCN(CCCc2ccccc2)CCN1[C@H](CO)Cc1ccccc1	-12
CCOc1ccc(NC(=O)CCNC(=O)Cn2cnc3ccccc3c2=O)cc1	18.9
COc1ccc(CCNC(=O)CSc2nc3c(c(=O)n(C)c(=O)n3C)n2C(C)C)cc1OC	-14.5
Fc1ccc(OCCOCCN2CCNCC2)cc1.O=C(O)C(=O)O	10.4
CCOc1ccc(OCCNC2CCCC2)cc1	2.09
O=C(NCC1CCCO1)c1ccc2c(=O)n(Cc3ccco3)c(SCC(=O)N3CCCC3)nc2c1 (stereo not drawn)	-54
Cc1ccccc1OCC(O)CN1CCC(C)CC1.Cl (stereo not drawn)	-6.73
CC[C@]12CCCN3CCc4c(n(c5ccccc45)[C@](O)(C(=O)OC)C1)[C@@H]32	-69.4

SMILES	hERG current change (%, negative = inhibition) at 1uM [%]
CN1CCN(C(=O)c2cnn(-c3ccccc3)c2NC(=O)c2ccccc2)CC1	10.4
O=C(OCc1cccnc1)C1=Cc2ccccc2OC1	-73
Cc1ccc2c(c1)NC(=O)C(CC(=O)NCCCN1CCCCC1)O2 (stereo not drawn)	6.37
O=C(Nc1cccc(F)c1)N1CCN(C/C=C/c2ccccc2)CC1	-19.1
COc1cccc(CC2(CO)CCCN(Cc3ccc(-c4ccco4)cc3)C2)c1 (stereo not drawn)	9.67
CCc1ccc(CN(C)CCc2ccccn2)cc1	-34.7
CCOC(=O)C1(CCc2ccccc2)CCN(Cc2cccc3cnccc23)CC1	-4.67
Cc1nonc1OCCN1CCN(c2ccc([N+](=O)[O-])cc2)CC1	-100
COCCNC(=O)c1cccc(OC2CCN(Cc3ccc(OC(F)F)cc3)CC2)c1	-75.4
Nc1nc(SCCC(F)=C(F)F)n[nH]1	4.82
CCN1CCN(CCc2nc3cc(NC(=O)COc4ccc(Cl)cc4)ccc3n2C)CC1	-26.8
Cc1cccc2c(N)c3c(nc12)N(C)CC3.O=C(O)C(=O)O	7.57
CCOC(=O)C1(CC2CC2)CCN(Cc2cnc(-c3ccc(OC)cc3)nc2)CC1	11.7
CCOc1ccc(N(CC(=O)NCc2cccnc2)S(=O)(=O)c2ccc(F)cc2)cc1	7.16
Cl.OC(COCc1cccs1)CN1CCCCCC1 (stereo not drawn)	-5.74
CCCN(CC(=O)Nc1ccccc1C)C(=O)C1CCN(c2ncnc3sc(C)c(C)c23)CC1	-56.5
Cc1ccc(S(=O)(=O)N2CCOCC2)cc1C(=O)N1CCC(Cc2ccccc2)CC1	11.2
CC1CN(C(=S)Nc2cccc(Cl)c2Cl)CC(C)O1 (stereo not drawn)	2.73
CCCCC(=O)NNC(=S)NC(=O)C(c1ccccc1)c1ccccc1	12.3
O=C(CCCc1ccccc1)NCc1ccc2c(c1)OCO2	8.58
CCOC(=O)CN1CCC(c2cc(-c3ccc(Cl)cc3)n[nH]2)CC1	22.3
CCn1c2ccccc2c2cc(CNCc3ccc(OC)cc3OC)ccc21.O=C(O)C(=O)O	-47.5
CC(=O)NCCc1nc(-c2ccc(Cl)cc2)no1	10.3
CCn1c(SCC(=O)Nc2ccccc2OC)nc(O)cc1=O	10

SMILES	hERG current change (%, negative = inhibition) at 1uM [%]
Cc1ccc(C(OCC(O)CN2CCCCC2)c2ccccc2)cc1 (stereo not drawn)	-68.6
O=c1c2c3c(sc2n(CCN2CCCC2)c(=O)n1Cc1ccco1)CCCCC3	-67
CCOC(=O)N1CCC(N2CCCC(C(=O)c3ccccc3OC)C2)CC1 (stereo not drawn)	-59.3
CC(C)OCCCN1CN(S(=O)(=O)c2ccc(Cl)cc2)c2nc3ccccc3nc21	13.8
c1ccc2c(c1)OCCOCCOCCO2	13.2
CCOC(=O)C1CCN(CC(O)COc2ccc(C(=O)CC)cc2)CC1.Cl (stereo not drawn)	-49.5
N#C/C(=C/c1ccc(N2CCCCCC2)o1)c1ccc(F)cc1	16.2
OCC1(Cc2ccccc2)CCN(C2CCN(c3ccccc3F)CC2)CC1	-38.5
CC1CCC(NC(=O)Cn2c3c(c(-c4ccccc4Cl)cc2=O)CCC3)CC1 (stereo not drawn)	9.99
CCC1CCCN1Cn1cnc2c([nH]c3ccc(Cl)cc32)c1=O (stereo not drawn)	-70.9
Cc1cc2oc(=O)cc(CN3CCC(C)CC3)c2cc1C	12.8
Fc1ccc(CN2CCCCCCC2)c(F)c1	14.2
N#Cc1c(NC(=S)NC(=O)C2CCCC2)sc2c1CCCCC2	10.1
CC(=O)/C(=C\N(C)C)Sc1ccc(C)cc1	27.2
COc1ccc(NC(=S)N(CCCN2CCCCC2)Cc2cccs2)cc1	-50.1
CCOC(=O)C1(CCOc2ccccc2)CCN(Cc2cccc(F)c2)CC1	-7.5
CCCN(CCC)CCCNC(=S)Nc1ccc2nc(N3CCCC3)cc(C)c2c1	-14.5
Cc1ccc(SCc2nc3ccccc3n2CC(=O)Nc2c(C)cccc2C)cc1	6.88
CN1CCN(c2ccc([N+](=O)[O-])cc2NC(=O)c2ccccc2Cl)CC1	-75.6
CC(C)C(=O)N1CCN(CCN=CC2=C(O)CC(c3ccco3)CC2=O)CC1 (stereo not drawn)	14
COc1cccc2cc(C(=O)C3=C(O)C(=O)N(Cc4ccco4)C3c3cccnc3)oc12 (stereo not drawn)	-5.76
